# According to PubChem BioAssay:
# Calls of active or inactive are those of the source. Unless noted, how the calls were made is not given here.
# Assays:
# [1] = HepG2 liver cancer cell viability effects, profiling panel, resazurin fluorescence, 24 h, PK04 Diversity Set (AID 1172); settings: higher = more signal
# [2] = basal S. cerevisiae growth modulation, no modifier, primary screen, OD600, strain BY4716, 24 h, basal condition (AID 1173); settings: OD600, 24 h, higher = more signal, called active from +8 up or from −8 down
# [3] = MM1S myeloma cell viability, profiling panel, resazurin fluorescence, basal, 24 h, PK04 Diversity Set (AID 1174); settings: higher = more signal, called active from +8 up or from −8 down;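 further: MM1S multiple myeloma cell line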
# [4] = biological target: Dihydroorotate dehydrogenase (quinone), mitochondrial (Plasmodium falciparum (isolate 3D7)) (UniProt Q08210); test: PfDHODH enzyme inhibitors, primary screen, biochemical, C-terminal His tag, absorbance 600 nm (AID 1175); settings: DCIP absorbance 600 nm, higher = more signal, called active from +8 up or from −8 down;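 further: recombinant parasite enzyme with a five histidine tag at its C terminus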
# Chain of Dihydroorotate dehydrogenase (quinone), mitochondrial (Plasmodium falciparum (isolate 3D7)) (Q08210 whole entry, looked up): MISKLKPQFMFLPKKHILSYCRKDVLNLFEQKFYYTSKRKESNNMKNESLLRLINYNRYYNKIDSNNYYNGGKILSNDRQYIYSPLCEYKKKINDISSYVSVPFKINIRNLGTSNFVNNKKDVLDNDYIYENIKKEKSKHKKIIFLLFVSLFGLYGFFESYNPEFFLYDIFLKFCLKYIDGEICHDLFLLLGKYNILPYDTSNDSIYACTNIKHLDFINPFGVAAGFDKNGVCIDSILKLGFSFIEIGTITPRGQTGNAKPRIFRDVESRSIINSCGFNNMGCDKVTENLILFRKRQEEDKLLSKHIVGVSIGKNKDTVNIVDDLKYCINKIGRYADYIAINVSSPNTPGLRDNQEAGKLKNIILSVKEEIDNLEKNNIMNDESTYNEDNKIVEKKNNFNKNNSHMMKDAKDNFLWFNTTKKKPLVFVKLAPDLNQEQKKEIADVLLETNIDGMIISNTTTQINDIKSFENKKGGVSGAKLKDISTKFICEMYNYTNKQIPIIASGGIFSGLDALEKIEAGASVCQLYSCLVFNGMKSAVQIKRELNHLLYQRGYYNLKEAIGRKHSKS
# [5] = P. aeruginosa biofilm formation inhibitors, primary screen, strain PAO1, LB-PBS medium, absorbance 600 nm (AID 1176); settings: P. aeruginosa PAO1 growth/biofilm, A600, 12 h; higher = more signal
# [6] = S. cerevisiae RM11-1a growth modifiers, primary screen, strain RM11-1a, OD600, basal, 24 h (AID 1177); settings: OD600, 24 h, higher = more signal, called active from +8 up or from −8 down;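 further: cultures grown under basal conditions with no added stressor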
# [7] = E. coli acrAB mutant growth effects, primary screen, E. coli filamentation inducers, strain DRC39, OD650, 24 h (AID 1178); settings: higher = more signal, called active from +8 up or from −8 down;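 further: growth measured as culture turbidity by optical density at 650 nm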
# [8] = E. coli acrAB mutant growth effects, primary screen, E. coli filamentation inducers, strain DRC39, OD650, 48 h (AID 1179);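 further: screen aims at cell division blockers that make cells filament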; settings: E. coli DRC39 delta-acrAB growth, higher = more signal, called active from +8 up or from −8 down
# [9] = RPMI8226 myeloma cell viability, profiling panel, resazurin fluorescence, basal, 24 h, PK04 Diversity Set (AID 1180); settings: higher = more signal;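 further: RPMI8826 multiple myeloma cell line at 5000 cells per well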
# [10] = biological target: E3 ubiquitin-protein ligase XIAP (Homo sapiens) (UniProt P98170); test: XIAP binders, primary screen, biophysical, small-molecule microarray, fluorescence 635 nm (AID 1181); settings: small-molecule microarray binding, higher = more signal;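 further: score merges 667 nm emission and signal to noise over triplicate slides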
# Chain of E3 ubiquitin-protein ligase XIAP (Homo sapiens) (P98170 whole entry, looked up): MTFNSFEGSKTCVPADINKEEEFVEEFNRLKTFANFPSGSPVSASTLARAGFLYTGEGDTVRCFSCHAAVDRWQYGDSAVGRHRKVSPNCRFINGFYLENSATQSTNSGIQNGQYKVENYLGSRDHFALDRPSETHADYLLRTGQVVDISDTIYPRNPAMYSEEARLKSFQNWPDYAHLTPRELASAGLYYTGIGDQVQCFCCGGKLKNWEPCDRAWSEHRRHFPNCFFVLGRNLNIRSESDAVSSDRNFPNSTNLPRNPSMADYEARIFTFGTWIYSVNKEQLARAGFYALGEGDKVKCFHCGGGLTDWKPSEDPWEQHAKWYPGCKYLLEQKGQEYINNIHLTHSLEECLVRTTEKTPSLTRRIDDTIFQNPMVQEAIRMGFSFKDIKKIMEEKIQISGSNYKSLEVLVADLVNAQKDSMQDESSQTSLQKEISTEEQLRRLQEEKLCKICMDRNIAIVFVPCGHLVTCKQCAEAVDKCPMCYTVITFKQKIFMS
# [11] = test system: XIP peptide (Xip251-270) binding; test: small-molecule binders of XIP peptide, primary screen, biochemical, small-molecule microarray, fluorescence 635/667 nm, 0.1 µg/mL protein (AID 1182); settings: fluorescent protein binding, 635 nm, higher = more signal, called active from +8 up or from −8 down
# XIP peptide (Xip251-270) = test: small-molecule binders of XIP peptide, primary screen, biochemical, small-molecule microarray, fluorescence 635/667 nm, 0.5 µg/mL protein (AID 1183); settings: small-molecule microarray binding, fluorescence 635 nm; higher = more signal
# [12] = Plasmodium falciparum growth inhibition, primary screen, strain 3D7, DAPI fluorescence, 100 nL (AID 1184);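 further: parasites grown inside human red blood cells in medium with human serum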; settings: P. falciparum 3D7 growth, 3 d, higher = more signal
# [13] = biological target: Homeobox protein Hox-A13 (Mus musculus) (UniProt Q62424); test: inhibitors of HoxA13-DNA binding, primary screen, biochemical, fluorescence polarization, labeled oligonucleotide (AID 1185); settings: 15 min, higher = more signal, called active from +8 up or from −8 down
# Chain of Homeobox protein Hox-A13 (Mus musculus) (Q62424 whole entry, looked up): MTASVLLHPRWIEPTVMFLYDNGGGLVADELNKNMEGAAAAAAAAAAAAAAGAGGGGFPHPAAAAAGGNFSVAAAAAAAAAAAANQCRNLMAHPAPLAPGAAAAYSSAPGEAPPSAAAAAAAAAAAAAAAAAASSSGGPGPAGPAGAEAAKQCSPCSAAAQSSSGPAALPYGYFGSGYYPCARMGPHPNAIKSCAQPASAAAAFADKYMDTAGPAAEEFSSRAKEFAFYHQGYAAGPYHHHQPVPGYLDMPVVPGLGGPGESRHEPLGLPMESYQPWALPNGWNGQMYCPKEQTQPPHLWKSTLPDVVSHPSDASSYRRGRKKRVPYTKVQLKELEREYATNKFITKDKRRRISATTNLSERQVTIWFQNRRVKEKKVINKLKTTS
# [14] = inhibitors of hydroxyurea-induced Chk1 phosphorylation, primary screen, imaging, HeLa, phospho-Chk1 antibody, percent positive cells (AID 1186); settings: hydroxyurea-induced phospho-Chk1 immunofluorescence imaging, higher = more signal
# [15] = inhibitors of hydroxyurea-induced Chk1 phosphorylation, primary screen, imaging, HeLa, phospho-Chk1 nuclear intensity (AID 1187); settings: hydroxyurea-induced phospho-Chk1 immunofluorescence imaging, higher = more signal
Structure (SMILES),z-score [1],z-score [2],z-score [3],composite z-score [4],z-score [5],z-score [6],z-score [7],z-score [8],z-score [9],composite z-score [10],composite z-score [11],composite z-score (XIP peptide (Xip251-270)),z-score [12],z-score [13],z-score [14],z-score [15]
COCCOC(=O)N1C(=O)[C@@]2(c3cc(C#CCCO)ccc31)[C@H](C(=O)Nc1nc3ccccc3s1)[C@H]1C(=O)O[C@H](c3ccccc3)[C@H](c3ccccc3)N1[C@@H]2c1ccccc1OCCO,0.316,2.04 (inactive),-0.459 (inactive),1.1 (inactive),1.7 (inactive),1.91 (inactive),-0.0306 (inactive),-0.339 (inactive),-1.28,-0.115,0.0261 (inactive),0.73,-1.68,2.62 (inactive),0.225 (inactive),0.416 (inactive)
CCOC(=O)c1ccc(NC(=O)O[C@H]2[C@H](OC(=O)Nc3ccc4c(c3)OCO4)[C@@H](OC(=O)Nc3ccc4c(c3)OCO4)[C@@H](OC)O[C@@H]2CO)cc1,-0.741,1.1 (inactive),-0.849 (inactive),0.0737 (inactive),2.08 (inactive),2.29 (inactive),1.04 (inactive),-0.0515 (inactive),-0.836,0.519,1.15 (inactive),0.894,-2.42,-8.16 (active),-0.301 (inactive),-0.0975 (inactive)
CCOC(=O)C[C@H]1[C@H](OC(=O)Cc2ccc3c(c2)OCO3)[C@@H](NC(=O)Cc2ccc(OC)cc2)c2cc(OCCCO)ccc2N1C(=O)c1ccc2ccccc2n1,-0.337,-1.12 (inactive),0.853 (inactive),-0.689 (inactive),0.82 (inactive),-2.18 (inactive),2.3 (inactive),2.12 (inactive),0.0153,0.0526,-0.16 (inactive),0.0481,-0.919,-3.37 (inactive),-0.996 (inactive),-0.347 (inactive)
COC(=O)c1c2oc(c1C(=O)OC)C(=O)N(C)Cc1cn(nn1)C[C@H](Cc1ccccc1)NC(=O)N[C@H](CO)CC2,-0.356,0.415 (inactive),-0.286 (inactive),0.31 (inactive),0.0914 (inactive),1.2 (inactive),-0.499 (inactive),-0.913 (inactive),-0.139,-0.0559,0.15 (inactive),-0.374,-0.38,-1.66 (inactive),0.453 (inactive),0.723 (inactive)
